# Results filed as inconclusive are left out. Where a call stands in place of a potency, no number is given. Calls of active or inactive are those of the source. Unless noted, calls follow the shape of the dose curve; as a rule, active = well fitted curve in the direction sought with a large enough effect in the repeat runs; inconclusive = weak or mixed curves; inactive = no such curve, though single readings can be large; an effect the other way counts as inactive or inconclusive.
# Tests used:
# [1] = qHTS assay to identify small molecule antagonists of the glucocorticoid receptor (GR) signaling pathway - cell viability counter screen (AID 720693); also: nearly all actives have a fitted effect of over 55% in size
# [2] = qHTS assay for identifying genotoxic compounds that show differential cytotoxicity against isogenic chicken DT40 cell lines with known DNA damage response pathways - wild type cell line (AID 743012); also: nearly all actives have a fitted effect of over 60% in size; also: potency is read from the fitted curve at half-maximal effect
# Procedure, shortened: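 Viability by ATP luminescence (CellTiter-Glo, 30 min RT) after 40 h compound treatment at 37 C/5% CO2, using 300 parental DNA repair-proficient DT40 cells per well.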
# [3] = qHTS assay for identifying genotoxic compounds that show differential cytotoxicity against isogenic chicken DT40 cell lines with known DNA damage response pathways - Rev3 mutant cell line (AID 743014); also: nearly all actives have a fitted effect of over 55% in size; also: potency is read from the fitted curve at half-maximal effect
# [4] = qHTS assay for identifying genotoxic compounds that show differential cytotoxicity against isogenic chicken DT40 cell lines with known DNA damage response pathways - Rad54/Ku70 mutant cell line (AID 743015); also: nearly all actives have a fitted effect of over 60% in size; also: potency is read from the fitted curve at half-maximal effect
# [5] = qHTS assay to identify small molecule antagonists of the androgen receptor (AR) signaling pathway - cell viability counter screen (AID 743033; also: nearly all actives have a fitted effect of over 45% in size)
# [6] = target: Androgen receptor (Homo sapiens) (UniProt P10275); experiment: qHTS assay to identify small molecule antagonists of the androgen receptor (AR) signaling pathway (AID 743035; active = well fitted inhibition curve with a large enough effect in the signal ratio in the repeat runs, not every such curve was filed as active; the % refers to the signal ratio)
# Chain of Androgen receptor (Homo sapiens) (P10275 whole entry, looked up): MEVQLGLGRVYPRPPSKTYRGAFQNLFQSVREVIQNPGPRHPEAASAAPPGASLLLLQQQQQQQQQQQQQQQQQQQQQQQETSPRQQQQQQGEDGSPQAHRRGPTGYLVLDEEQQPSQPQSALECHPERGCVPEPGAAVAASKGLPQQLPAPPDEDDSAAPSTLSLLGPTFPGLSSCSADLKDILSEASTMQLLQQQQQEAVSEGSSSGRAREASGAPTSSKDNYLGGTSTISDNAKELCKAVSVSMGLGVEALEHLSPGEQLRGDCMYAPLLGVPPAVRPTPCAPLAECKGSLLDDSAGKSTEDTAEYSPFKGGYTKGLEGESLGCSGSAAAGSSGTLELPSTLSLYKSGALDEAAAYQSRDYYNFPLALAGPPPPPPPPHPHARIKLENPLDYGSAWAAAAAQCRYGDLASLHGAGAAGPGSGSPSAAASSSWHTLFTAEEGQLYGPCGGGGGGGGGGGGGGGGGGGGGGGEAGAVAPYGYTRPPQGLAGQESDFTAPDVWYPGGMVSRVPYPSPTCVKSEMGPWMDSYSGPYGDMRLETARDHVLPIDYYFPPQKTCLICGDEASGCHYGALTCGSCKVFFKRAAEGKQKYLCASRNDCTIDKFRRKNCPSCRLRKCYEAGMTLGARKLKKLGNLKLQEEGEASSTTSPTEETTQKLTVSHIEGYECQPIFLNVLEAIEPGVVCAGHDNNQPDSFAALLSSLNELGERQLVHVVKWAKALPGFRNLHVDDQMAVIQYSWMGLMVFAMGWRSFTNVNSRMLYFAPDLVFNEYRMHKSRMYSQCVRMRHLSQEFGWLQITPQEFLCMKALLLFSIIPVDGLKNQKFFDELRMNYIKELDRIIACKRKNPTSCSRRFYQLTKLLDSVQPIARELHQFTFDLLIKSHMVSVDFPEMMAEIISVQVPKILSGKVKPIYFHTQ
# Procedure, shortened: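 Antagonist mode: AR-bla HEK293 cells co-treated with test compounds and agonist R1881 for 16 h at 37C, 5% CO2. Beta-lactamase activity read as FRET fluorescence after 2 h room-temperature substrate loading.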
# [7] = target: Androgen receptor (Homo sapiens) (UniProt P10275); experiment: qHTS assay to identify small molecule agonists of the androgen receptor (AR) signaling pathway (AID 743036; active = well fitted activation curve with a large enough effect in the signal ratio in the repeat runs, with a control signal flat, not every such curve was filed as active; the % refers to the signal ratio; also: potency is read from the fitted curve at half-maximal effect)
# Procedure, shortened: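 In this Tox21 qHTS, 2,000 HEK293 AR-bla cells per well were incubated with compounds for 16 h at 37C and 5% CO2. Fluorescence intensity was recorded 2 h after adding LiveBLAzer B/G FRET substrate at room temperature.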
# [8] = target: Androgen receptor (Homo sapiens) (UniProt P10275); experiment: qHTS assay to identify small molecule agonists of the androgen receptor (AR) signaling pathway using the MDA cell line (AID 743040; also: nearly all actives have a fitted effect of over 20% in size)
# Procedure, shortened: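 Cell-based luciferase reporter: MDA-kb2, MMTV promoter (AR + GR response elements). 16 h compound exposure at 37C; ONE-Glo, 30 min RT, luminescence.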
# [9] = qHTS assay to identify small molecule antagonists of the androgen receptor (AR) signaling pathway using the MDA cell line - cell viability counter screen (AID 743041; also: nearly all actives have a fitted effect of over 45% in size)
# Procedure, shortened: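 In this qHTS counter assay, fluorescence intensity after CellTiter-Fluor addition indicated viability of MDA-kb2 AR-luc cells given compounds and R1881 for 16 h at 37C.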
# [10] = target: Androgen receptor (Homo sapiens) (UniProt P10275); experiment: qHTS assay to identify small molecule antagonists of the androgen receptor (AR) signaling pathway using the MDA cell line (AID 743042; also: nearly all actives have a fitted effect of over 55% in size)
# Procedure, shortened: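 MDA-kb2 cells (human breast carcinoma, stably carrying an MMTV-luciferase reporter responsive to AR and GR) were plated at 3,000 cells/well and preincubated 5 hr at 37C, then given compound plus R1881 agonist for 16 h. ONE-Glo luminescence was read.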
# [11] = qHTS assay to identify small molecule antagonists of the thyroid receptor (TR) signaling pathway - cell viability counter screen (AID 743064); also: nearly all actives have a fitted effect of over 50% in size
# Procedure, shortened: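 Counter screen for cytotoxicity: compound plus T3 (1 nM final) on GH3.TRE-Luc cells, 23.5 h at 37 °C, then fluorescence viability readout with CellTiter-Fluor.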
# [12] = qHTS assay to identify small molecule antagonists of the thyroid receptor (TR) signaling pathway (AID 743065); also: series mostly up to about 70 µM; nearly all actives have a fitted effect of over 55% in size
# Procedure, shortened: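 GH3.TRE-Luc rat pituitary cells carrying two TR response elements driving luciferase were plated for 4 h, given compound plus 1 nM T3 (final), and incubated 23.5 h at 37 C. ONE-Glo luminescence measured reporter inhibition; CellTiter-Fluor fluorescence tracked cytotoxicity.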
# [13] = test system: thyroid hormone receptor (rat, GH3 cells); experiment: qHTS assay to identify small molecule agonists of the thyroid receptor (TR) signaling pathway (AID 743066; calls by dose curve)
# [14] = qHTS assay to identify small molecule antagonists of the estrogen receptor alpha (ER-alpha) signaling pathway - cell viability counter screen (AID 743074; calls by dose curve;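 also: HEK293 cells carrying ER-alpha-UAS-bla reporter stimulated with 17beta-estradiol; nearly all actives have a fitted effect of over 45% in size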)
# [15] = qHTS assay to identify small molecule antagonists of the estrogen receptor alpha (ER-alpha) signaling pathway using the BG1 cell line - cell viability counter screen (AID 743081);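 also: compound given together with 17beta-estradiol as the ER stimulus; series mostly up to about 70 µM; nearly all actives have a fitted effect of over 45% in size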
# [16] = target: Aromatase (Homo sapiens) (UniProt P11511); experiment: qHTS assay to identify aromatase inhibitors (AID 743083)
# Chain of Aromatase (Homo sapiens) (P11511 whole entry, looked up): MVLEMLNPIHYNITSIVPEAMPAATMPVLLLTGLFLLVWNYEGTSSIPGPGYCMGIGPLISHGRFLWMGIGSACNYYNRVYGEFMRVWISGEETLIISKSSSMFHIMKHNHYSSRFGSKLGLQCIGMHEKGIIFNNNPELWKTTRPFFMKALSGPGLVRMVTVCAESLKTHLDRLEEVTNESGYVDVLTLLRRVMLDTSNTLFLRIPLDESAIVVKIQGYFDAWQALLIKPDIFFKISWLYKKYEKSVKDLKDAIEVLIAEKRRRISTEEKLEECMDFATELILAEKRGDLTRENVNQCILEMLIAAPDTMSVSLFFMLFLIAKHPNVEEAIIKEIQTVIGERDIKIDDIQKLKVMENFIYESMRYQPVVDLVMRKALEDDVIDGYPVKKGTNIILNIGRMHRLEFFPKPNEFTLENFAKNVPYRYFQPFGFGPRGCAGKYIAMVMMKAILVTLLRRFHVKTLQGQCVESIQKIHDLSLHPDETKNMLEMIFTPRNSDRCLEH
# [17] = target: Estrogen receptor (Homo sapiens) (UniProt P03372); experiment: qHTS assay to identify small molecule antagonists of the estrogen receptor alpha (ER-alpha) signaling pathway (AID 743069; active = well fitted curve in the direction sought with a large enough effect in the signal ratio in the repeat runs, not every such curve was filed as active; the % refers to the signal ratio)
# Chain of Estrogen receptor (Homo sapiens) (P03372 whole entry, looked up): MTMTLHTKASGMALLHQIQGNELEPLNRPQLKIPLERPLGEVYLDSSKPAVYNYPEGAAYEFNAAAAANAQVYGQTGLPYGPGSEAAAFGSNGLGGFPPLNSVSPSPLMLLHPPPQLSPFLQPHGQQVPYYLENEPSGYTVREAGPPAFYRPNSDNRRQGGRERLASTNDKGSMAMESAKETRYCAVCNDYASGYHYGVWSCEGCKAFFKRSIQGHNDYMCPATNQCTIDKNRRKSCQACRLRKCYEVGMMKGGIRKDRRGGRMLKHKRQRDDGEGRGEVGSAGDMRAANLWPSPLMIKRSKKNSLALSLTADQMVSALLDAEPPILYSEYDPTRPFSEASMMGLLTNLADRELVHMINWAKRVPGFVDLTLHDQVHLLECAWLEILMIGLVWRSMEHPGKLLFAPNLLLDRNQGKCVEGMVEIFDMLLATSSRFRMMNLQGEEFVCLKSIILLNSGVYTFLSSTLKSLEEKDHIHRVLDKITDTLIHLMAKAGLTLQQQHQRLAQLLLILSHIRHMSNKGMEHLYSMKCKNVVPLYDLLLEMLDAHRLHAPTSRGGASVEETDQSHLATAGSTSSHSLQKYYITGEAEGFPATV
# Procedure, shortened: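 A 17beta-estradiol challenge was applied right after compound transfer to ER-alpha-UAS-bla HEK293 cells previously kept in charcoal-stripped serum. Plates stood 18 hr at 37C and 5% CO2; fluorescence was read following 2 hr FRET substrate loading at room temperature.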
# [18] = target: Estrogen receptor (Homo sapiens) (UniProt P03372); experiment: qHTS assay to identify small molecule agonists of the estrogen receptor alpha (ER-alpha) signaling pathway (AID 743075; calls by dose curve;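 also: HEK293 GripTite cells with ER-alpha and UAS-driven beta-lactamase reporter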)
# [19] = target: Estrogen receptor (Homo sapiens) (UniProt P03372); experiment: qHTS assay to identify small molecule agonists of the estrogen receptor alpha (ER-alpha) signaling pathway using the BG1 cell line (AID 743079); also: nearly all actives have a fitted effect of over 20% in size; also: potency is read from the fitted curve at half-maximal effect
# [20] = qHTS assay to identify small molecule antagonists of the estrogen receptor alpha (ER-alpha) signaling pathway using the BG1 cell line (AID 743080; calls by dose curve;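 also: BG1 cells stimulated with 17beta-estradiol alongside compound; series mostly up to about 70 µM; nearly all actives have a fitted effect of over 25% in size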)
# Procedure, shortened: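 BG1Luc4E2, endogenous ER-alpha, 4xERE-luc; 5 d charcoal-stripped FBS, phenol red free; 24 h plating; cpd + 17beta-estradiol 21.5 h, 37 C/5% CO2; CellTiter-Fluor viability 30 min, then ONE-Glo luciferase 30 min RT.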
SMILES,Potency [1],Potency [2],Potency [3],Potency [4],Potency [5],Potency [6],Potency [7],outcome [8],Potency [9],Potency [10],Potency [11],Potency [12],outcome [13],Potency [14],Potency [15],Potency [16],Potency [17],Potency [18],Potency [19],Potency [20]
CC(=O)c1ccc(C(C)=O)cc1,inactive,inactive,inactive,inactive,inactive,inactive,inactive,inactive,inactive,inactive,inactive,inactive,inactive,inactive,inactive,inactive,,,,
NC(=S)NC(N)=S,inactive,61.1 µM (active),61.1 µM (active),68.6 µM (active),inactive,inactive,inactive,inactive,inactive,inactive,inactive,,inactive,inactive,inactive,inactive,inactive,inactive,inactive,inactive
COc1cc(/C=C/c2ccccc2)oc(=O)c1,inactive,inactive,inactive,inactive,inactive,,,,inactive,,inactive,inactive,inactive,inactive,inactive,inactive,inactive,inactive,2.52 µM (active),
CCCCCCOC(=O)C(C)CC (stereo not given),inactive,inactive,inactive,inactive,inactive,inactive,inactive,inactive,inactive,inactive,inactive,inactive,inactive,inactive,inactive,inactive,inactive,inactive,inactive,inactive
CCCCCCCC,inactive,inactive,inactive,inactive,inactive,,,,inactive,,inactive,inactive,inactive,inactive,inactive,inactive,inactive,,,inactive
c1ccsc1,inactive,inactive,inactive,inactive,inactive,inactive,5.9 µM (active),,,inactive,inactive,inactive,inactive,inactive,inactive,inactive,inactive,inactive,,
c1cnccn1,inactive,inactive,inactive,inactive,inactive,,,,inactive,,inactive,inactive,inactive,inactive,inactive,inactive,inactive,inactive,inactive,inactive
NC(=O)c1cccc([N+](=O)[O-])c1,inactive,inactive,inactive,inactive,inactive,inactive,,inactive,inactive,inactive,inactive,,inactive,inactive,inactive,inactive,,inactive,inactive,inactive
CC(C)OC(=O)C(O)(CC(=O)O)CC(=O)O,inactive,inactive,inactive,inactive,inactive,inactive,inactive,inactive,inactive,inactive,inactive,inactive,,inactive,inactive,inactive,,inactive,inactive,inactive
CC(=O)OCC=C(C)C,inactive,inactive,inactive,inactive,inactive,inactive,inactive,inactive,inactive,inactive,inactive,inactive,inactive,inactive,inactive,inactive,inactive,inactive,inactive,inactive
OC/C=C/CO,inactive,inactive,inactive,inactive,inactive,,,,inactive,,inactive,inactive,inactive,inactive,inactive,inactive,inactive,,,inactive
Nc1ccc(C(=O)O)c(O)c1,inactive,inactive,inactive,inactive,inactive,inactive,inactive,inactive,inactive,inactive,inactive,inactive,inactive,inactive,inactive,inactive,,,,
CCCCC(CC)CN1CN(CC(CC)CCCC)CC(C)(N)C1 (stereo not given),inactive,10.1 µM (active),12.7 µM (active),8.04 µM (active),inactive,inactive,inactive,inactive,inactive,inactive,,inactive,inactive,inactive,inactive,inactive,inactive,inactive,inactive,inactive

# Reference: PubChem BioAssay (Tox21)
